Some test systems named below: SK-MEL-2 melanoma; EKVX NSCLC; SN12C renal; UO-31 renal; TK-10 renal; ACHN renal; CAKI-1 renal; A498 renal; CCRF-CEM leukemia; MOLT-4 leukemia; SR leukemia; RPMI-8226 leukemia; OVCAR-8 ovarian; OVCAR-5 ovarian; SK-OV-3 ovarian; IGROV1 ovarian; OVCAR-3 ovarian; HS 578T breast; NCI/ADR-RES ovarian; OVCAR-4 ovarian.
Holding throughout (assay): NCI-60 one-dose screen, 48 h (100 = growth as untreated, 0 = no growth, -100 = all killed)
Holding throughout (conditions): 10 µM unless noted

This is part of a sample that, as a whole, favours compounds with a hit. Of some 83,000 tested, about 20% had one in any assay.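 Single-concentration screen, 48 h exposure, 96-well plates. Endpoint: percent growth. Below 10 = active.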 Unmarked numbers belong to inactive results. Active and inactive are the calls of the source.

`CC(=O)c1ccc2c(c1)CCN2`: the growth with SK-MEL-2 melanoma is 104%; with EKVX NSCLC, 117%; with SN12C renal it was 96.7%; with UO-31 renal, 94.2%; with TK-10 renal, 98.1%; in the test on ACHN renal, 100%. The growth with CAKI-1 renal is 111%; in the test on A498 renal, 117%; in the test with CCRF-CEM leukemia it was 94.9%; in the test on MOLT-4 leukemia, 94.2%; in the test with SR leukemia, 93.4%; in the test with RPMI-8226 leukemia, 94.7%. Besides, the growth in the test on OVCAR-8 ovarian was 99.5%; with OVCAR-5 ovarian, 101%; in the test on SK-OV-3 ovarian, 99.9%; with IGROV1 ovarian it was 117%; in the test with OVCAR-3 ovarian, 124%; in the test with HS 578T breast, 114%. Further, in the test with NCI/ADR-RES ovarian, the growth was 110%.
Regarding `CCCCCCCC/C=C/CCCCCCCC1=NCC[N+]1(CCO)CCO`, the growth is 102% with SK-MEL-2 melanoma; 76.4% with EKVX NSCLC; 76% in the test on SN12C renal; 65.4% with UO-31 renal; 41.2% in the test with TK-10 renal; 82.2% in the test on ACHN renal. In addition, the growth in the test on CAKI-1 renal was 52.5%; with A498 renal it was 73.4%; in the test on CCRF-CEM leukemia, 31.4%; in the test with MOLT-4 leukemia, 41.7%; with SR leukemia it was 17.4%; in the test on RPMI-8226 leukemia, 38.6%. For the same compound, the growth was 80.6% with OVCAR-8 ovarian; 77.5% in the test on OVCAR-5 ovarian; 88% in the test on SK-OV-3 ovarian; -8.63% (active) in the test on IGROV1 ovarian; 59.9% with OVCAR-3 ovarian; 88.6% in the test on HS 578T breast. Besides, in the test with NCI/ADR-RES ovarian, the growth was 94.9%.
For `C/C(Cc1ccc(Cl)cc1)=C(/c1ccc(Cl)cc1)c1ccc(OCCN(C)C)cc1`, the growth was 109% in the test on SK-MEL-2 melanoma; 81.8% with EKVX NSCLC; 47.9% with SN12C renal; 65% with UO-31 renal; 82.9% with TK-10 renal; 82.8% in the test with ACHN renal. In addition, the growth in the test on CAKI-1 renal is 54.6%; in the test on A498 renal, 80.8%; in the test with CCRF-CEM leukemia, 39.5%; with MOLT-4 leukemia it was 31.7%; in the test on SR leukemia, -41.1% (active); in the test on RPMI-8226 leukemia, -41.4% (active). Also, the growth is 69.2% with OVCAR-8 ovarian; 81.2% in the test on OVCAR-5 ovarian; 40.3% with OVCAR-4 ovarian; 110% with SK-OV-3 ovarian; 57.2% in the test with OVCAR-3 ovarian; 61% with HS 578T breast. In addition, the growth with NCI/ADR-RES ovarian was 77.5%.
On to `C[C@@H]1CC[C@@H]2[C@@H]1[C@H](OC(=O)/C=C/c1ccccc1)[C@]1(C3CCCCC3)C[C@@H](NC(=O)CO)[C@@]2(C)O1`, for which the growth in the test on SK-MEL-2 melanoma was 95.9%; with EKVX NSCLC, 98.4%; with SN12C renal, 59.2%; in the test on UO-31 renal it was 72.1%; with TK-10 renal, 92.3%; in the test on ACHN renal it was 50.2%. Moreover, the growth in the test with CAKI-1 renal is 91.7%; in the test with A498 renal, 44.9%; in the test on CCRF-CEM leukemia it was 99.2%; in the test on MOLT-4 leukemia, 88.9%; in the test with SR leukemia it was 93.9%; in the test on RPMI-8226 leukemia it was 100%. Further, the growth with OVCAR-5 ovarian was 94.6%; with OVCAR-4 ovarian it was 102%; in the test with SK-OV-3 ovarian it was 112%; with IGROV1 ovarian, 101%; in the test on OVCAR-3 ovarian, 98.6%; with HS 578T breast it was 8.45% (active). Besides, in the test on NCI/ADR-RES ovarian, the growth is 95.4%.
For the compound `COc1ccc(C2CC(c3ccc4ccccc4c3)=NN2c2nc(O)c(C3=c4cc(Cl)ccc4=NC3=O)s2)cc1` (configuration not stated), the growth with SK-MEL-2 melanoma was -77% (active); with EKVX NSCLC, -74.3% (active); in the test on SN12C renal it was -30.5% (active); with UO-31 renal, -85% (active); with TK-10 renal it was -66.6% (active); with ACHN renal, -63.8% (active). For the same compound, the growth in the test on CAKI-1 renal is -50.4% (active); in the test on A498 renal, -84.3% (active); in the test on CCRF-CEM leukemia, -19% (active); with MOLT-4 leukemia it was -21.5% (active); in the test on SR leukemia it was -34.4% (active); in the test on RPMI-8226 leukemia, -3.59% (active). In addition, the growth was -16.1% (active) in the test with OVCAR-8 ovarian; -7.92% (active) with OVCAR-5 ovarian; -61.5% (active) in the test on OVCAR-4 ovarian; -11.5% (active) with IGROV1 ovarian; -83.1% (active) in the test with OVCAR-3 ovarian; -5.85% (active) in the test on HS 578T breast. In the test with NCI/ADR-RES ovarian, the growth was 58.8%.
Turning to `Cc1ccc(C)c2c1C(=O)OC2=O`, the growth in the test with SK-MEL-2 melanoma is 84.6%; in the test with EKVX NSCLC, 105%; in the test with SN12C renal, 97.9%; with UO-31 renal, 79.1%; in the test on TK-10 renal it was 102%; with ACHN renal, 98.8%. Besides, the growth is 99.4% with CAKI-1 renal; 101% in the test with A498 renal; 102% in the test on CCRF-CEM leukemia; 3.4% (active) in the test on MOLT-4 leukemia; 10.4% with SR leukemia; 109% in the test with RPMI-8226 leukemia. For the same compound, the growth with OVCAR-8 ovarian is 106%; with OVCAR-5 ovarian it was 90.6%; with OVCAR-4 ovarian it was 109%; with SK-OV-3 ovarian, 95.2%; in the test with IGROV1 ovarian, 92%; with HS 578T breast it was 114%. The growth in the test on NCI/ADR-RES ovarian was 98.1%.
`CC(C)OCCCNCC(=O)Nc1ccc(S(=O)(=O)c2ccc(NC(=O)CNCCCOC(C)C)cc2)cc1`: the growth with SK-MEL-2 melanoma was 115%; in the test on EKVX NSCLC, 101%; in the test on SN12C renal, 90.8%; in the test with UO-31 renal, 90.8%; in the test with TK-10 renal, 93.9%; in the test with ACHN renal, 100%. Further, the growth is 94.4% in the test on CAKI-1 renal; 89.5% with A498 renal; 85.1% in the test with CCRF-CEM leukemia; 78.1% in the test on MOLT-4 leukemia; 61.6% with SR leukemia; 92.8% in the test with RPMI-8226 leukemia. In addition, the growth was 105% in the test on OVCAR-8 ovarian; 116% in the test on OVCAR-5 ovarian; 111% in the test on SK-OV-3 ovarian; 75.9% with IGROV1 ovarian; 105% with OVCAR-3 ovarian; 87.6% in the test with HS 578T breast. Also, the growth with NCI/ADR-RES ovarian is 112%.
Turning to `CC(=O)NCC(=O)Nc1ccc(-c2nnc3ccccn23)nc1.CC(=O)NCC(=O)Nc1ccc(-c2nnc3ccccn23)nc1.[Pt+2]`, the growth with SK-MEL-2 melanoma is 91.4%; with EKVX NSCLC, 110%; in the test with SN12C renal it was 106%; with UO-31 renal, 106%; in the test with TK-10 renal, 103%; in the test with ACHN renal, 103%. Moreover, the growth with CAKI-1 renal was 115%; in the test with A498 renal, 101%; with CCRF-CEM leukemia, 93.3%; in the test on MOLT-4 leukemia, 96.9%; in the test with SR leukemia, 104%; in the test with RPMI-8226 leukemia it was 108%. Further, the growth is 94.3% in the test with OVCAR-8 ovarian; 114% with OVCAR-5 ovarian; 119% in the test on OVCAR-4 ovarian; 112% with SK-OV-3 ovarian; 107% with OVCAR-3 ovarian; 104% in the test with HS 578T breast. Besides, in the test with NCI/ADR-RES ovarian, the growth was 106%.

Source of the values: PubChem BioAssay (NCI).
